Test results from the supplement of paper PMC7801607.

Assays:
CHO = assay: % viability of CHO cells (MTT); higher = less toxic; conditions: 48 h
Summary of the method: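 After overnight attachment of CHO cells seeded at 10^6 cells/well in 200 µL, the medium was exchanged for fresh medium holding compound at 2 or 20 µM. Exposure lasted 48 h. Survival was read with the colorimetric tetrazolium (MTT) assay and expressed as percent of untreated cells.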

HepG2-A16-CD81 = assay: % inhibition of HepG2 viability (CellTiter-Glo); higher = more toxic; conditions: 5 µM;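 further: HepG2-A16-CD81 hepatoma cells plated as in the liver-stage assay but without sporozoites, with DMSO wells as negative and 25 µM puromycin as positive control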
[1] = tested on: Plasmodium falciparum NF54 stage IV/V gametocytes; assay: % inhibition of gametocyte viability (PrestoBlue); higher = more inhibition; conditions: 48 h
Summary of the method: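 Compound at 1 or 5 µM was incubated with Stage IV/V NF54 gametocytes (2% gametocytaemia, 5% haematocrit) for 48 h at 37 °C, stationary and hypoxic. A 2 h PrestoBlue step followed, with fluorescence read at 612 nm on transferred supernatant. Inhibition of gametocyte viability, in percent, was normalised to vehicle and kill controls from a single run.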

[2] = tested on: Plasmodium falciparum NF54 asexual blood stage; assay: % inhibition of asexual blood stage proliferation (pLDH); higher = more inhibition; conditions: 72 h
Summary of the method: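 Compound was tested at 2 or 20 µM against Plasmodium falciparum NF54 ring stages (1% haematocrit, 2% parasitaemia) for 72 h at 37 °C in 4% CO2, 3% O2 and 93% N2. Survival was read at 620 nm with the parasite lactate dehydrogenase assay, and inhibition of asexual proliferation was given as a percentage of controls.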

[3] = tested on: Plasmodium falciparum NF54 stage IV/V gametocytes; assay: % inhibition of gametocyte viability (ATP bioluminescence); higher = more inhibition; conditions: 24 h
Summary of the method: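 Compound at 1 or 5 µM was tested on stage IV/V NF54 gametocytes, enriched on density gradients and plated at 30,000 per well in 96-well plates. After 24 h at 37 °C, ATP was quantified by Promega BacTiter Glo bioluminescence. Values are percent inhibition of gametocyte viability from one run, normalised to controls.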

[4] = tested on: Plasmodium falciparum NF54 stage IV/V gametocytes; assay: % inhibition of gametocyte viability (luciferase reporter); higher = more inhibition; conditions: 48 h
Summary of the method: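 Percent inhibition came from luminescence and was normalised to controls in a single run. Gametocytes (stage IV/V, NF54-Pfs16-GFP-Luc line, 2% gametocytaemia, 2% haematocrit) were treated with compound at 1 or 5 µM and incubated for 48 h at 37 °C without agitation under hypoxia. Readings used 30 µL lysate with 30 µL Promega luciferin substrate on a GloMax-Multi+ reader, integrating for 10 s.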

| SMILES | % viability of CHO cells (CHO; 2 µM) [%] | % viability of CHO cells (CHO; 20 µM) [%] | % inhibition of HepG2 viability (HepG2-A16-CD81) [%] | % inhibition of gametocyte viability ([1]; 1 µM) [%] | % inhibition of gametocyte viability ([1]; 5 µM) [%] | % inhibition of asexual blood stage proliferation ([2]; 2 µM) [%] | % inhibition of asexual blood stage proliferation ([2]; 20 µM) [%] | % inhibition of gametocyte viability ([3]; 1 µM) [%] | % inhibition of gametocyte viability ([3]; 5 µM) [%] | % inhibition of gametocyte viability ([4]; 1 µM) [%] | % inhibition of gametocyte viability ([4]; 5 µM) [%] |
| --- | --- | --- | --- | --- | --- | --- | --- | --- | --- | --- | --- |
| CN1C(=O)C(c2ccccc2)C(=O)N(c2ccccc2)c2cc(C(F)(F)F)ccc21 (stereo not drawn) | 95.2 | 110 | 3.09 | 20.2 | 14.5 | -15.6 | 32.9 | < 0 | < 0 | 11.6 | < 0 |
| COc1ccccc1CN[C@H]1C2CCN(CC2)[C@H]1C(c1ccccc1)c1ccccc1 | 102 | 117 | -1 | 17.5 | 8.85 | -2.68 | 93 | 7.68 | 29.7 | 15.2 | < 0 |
| CCN1CCN(Cc2nc3ccc([N+](=O)[O-])cc3c(=O)n2-c2ccccc2F)CC1 | 105 | 105 | -4.34 | < 0 | < 0 | 33 | 24.4 | 13.8 | 17.7 | 9.48 | < 0 |
| COC(=O)Nc1nc2ccccc2[nH]1 | 99.1 | 110 | -1.93 | < 0 | < 0 | 6.96 | 10.6 | 1.54 | < 0 | < 0 | < 0 |
| Nc1c(C(=O)NCc2ccco2)c2nc3ccccc3nc2n1CCN1CCCCC1 | 104 | 57.3 | 10.7 | 23.5 | 46.1 | 77.4 | 116 | 51.4 | 59.7 | 13.7 | 0.236 |
| CCCCc1ccc(C(=O)O)nc1 | 90.2 | 130 | -0.607 | < 0 | 2.97 | 83.3 | 44 | 5.47 | < 0 | 7.1 | 6.9 |
| C[C@@]1(O)[C@H](O)[C@@H](CO)O[C@H]1n1ccc2c(N)ncnc21 | 127 | 92 | -1.39 | < 0 | 2.26 | 14.8 | 43.2 | 12.3 | 7.84 | 1.8 | < 0 |
| CC(C)Oc1cccc(NC(=O)c2ccccc2C(F)(F)F)c1 | 88.6 | 112 | 3.41 | 2.75 | < 0 | 2.15 | 9.83 | 3.08 | < 0 | < 0 | < 0 |
| COc1cc(C(C)(C)CCCC(C)C)cc(OC)c1OC | 108 | 76.7 | 7.92 | 11.5 | 6.64 | -22 | 48.9 | 2.47 | < 0 | 8.33 | < 0 |
| C[N+]1(C)CCCC(OC(=O)C(O)(c2ccccc2)c2ccccc2)C1 (stereo not drawn) | 122 | 140 | -0.474 | 23.3 | 9.34 | 26 | 73.9 | < 0 | < 0 | < 0 | 3.73 |
| C[C@H]1CC[C@]2(NC1)O[C@H]1C[C@H]3[C@@H]4CC[C@H]5C[C@@H](O)CC[C@]5(C)[C@H]4CC[C@]3(C)[C@H]1[C@@H]2C | 105 | 117 | -5.8 | 13.5 | 28.1 | 35.3 | 33.7 | < 0 | < 0 | 14.1 | 0.706 |
| O=C(NC12CC3CC(CC(C3)C1)C2)c1cc2ccccc2[nH]1 | 103 | 134 | 5.16 | 36.4 | 12.5 | 35 | 73.8 | < 0 | < 0 | < 0 | < 0 |
| NC1(C(=O)O)CCP(=O)(O)CC1 (stereo not drawn) | 113 | 81.6 | -2.82 | < 0 | < 0 | 12.3 | 13.4 | < 0 | < 0 | < 0 | 9.64 |
